Inconclusive results are not listed. Activity calls are given as the source filed them. The call rests on the fitted dose curve; in most records, active means well fitted inhibition curve with a large enough effect; inconclusive means small, poorly fitted or top-dose-only effect; inactive means flat fitted curve, though single readings scatter.
These compounds were tested on HEK293 (assay: Cytotoxic Profiling of Annotated Libraries Using Quantitative High-Throughput Screening (AID 1296008; further: nearly all actives have a fitted effect of over 60% in size)). Conditions: Five cell lines viability, CellTiter-Glo ATP luminescence, 48-72 h; max response: stronger effect = lower value.
Procedure, shortened: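 Compounds were pin-transferred onto cells and incubated 48 or 72 hr at 37 degree Celsius, 95% humidity. CellTiter-Glo was added, plates sat 10 min at room temperature, then ATP-coupled luminescence was imaged as the viability read-out.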
On the % scale 0 is the no-effect control and ±100 the full control effect; potency means the concentration at half of the fitted maximal effect.

SMILES	Potency	max response
C=C(F)c1sc(CNCCCNc2cc(=O)c3ccccc3[nH]2)c(C)c1Br	6.51 µM (active)	
CC(=O)O[C@@H]1[C@H](O)[C@@H](O[C@@H]2O[C@@H](C)[C@H](O[C@@H]3OC[C@@H](O)[C@H](O[C@@H]4OC[C@@H](O)[C@H](O)[C@H]4O)[C@H]3O)[C@@H](O[C@@H]3O[C@H](CO)[C@@H](O)[C@H](O)[C@H]3O)[C@H]2O)[C@H](OC(=O)[C@]23CCC(C)(C)C[C@H]2C2=CCC4[C@@]5(C)CC[C@H](O[C@@H]6O[C@H](C(=O)O)[C@@H](O)[C@H](O[C@@H]7OC[C@@H](O)[C@H](O)[C@H]7O)[C@H]6O[C@@H]6O[C@H](CO)[C@H](O)[C@H](O)[C@H]6O)[C@@](C)(C=O)C5CC[C@@]4(C)[C@]2(C)CC3)O[C@@H]1C (stereo partly specified)		-5.31% (inactive)
C[C@@H]1O[C@@H](O[C@@H]2CO[C@@H](O[C@H]3CC[C@@]4(C)C(CC[C@]5(C)C4CC=C4[C@@H]6CC(C)(C)CC[C@]6(C(=O)O[C@@H]6O[C@H](CO)[C@@H](O)[C@H](O)[C@H]6O)CC[C@]45C)[C@]3(C)CO)[C@H](O)[C@H]2O[C@@H]2O[C@H](CO)[C@@H](O)[C@H](O)[C@H]2O)[C@H](O)[C@H](O)[C@H]1O (stereo partly specified)		1.34% (inactive)
C=C(C)C1CCC(C)C12CC(O)C1(C)OC1C2OC(=O)C(N)CCC(=O)O (stereo unspecified)		-1.87% (inactive)
COc1c2c(cc3c1-c1c(cc4c(c1OC)OCO4)CC(C)C(C)C3)OCO2 (stereo unspecified)		-21.6% (inactive)
CC1=CC(=O)[C@]2(O[C@@H]3O[C@@H](C)[C@H](O)[C@@H](O)[C@H]3OC(=O)/C=C/c3ccccc3)C=CO[C@@H](O[C@@H]3O[C@H](CO)[C@@H](O)[C@H](O)[C@H]3O)[C@H]12		-1.41% (inactive)
